This is an account of results in PubChem BioAssay.

Several values for one entry are separate records, joined by “and”; a condition that tells them apart may be missing. Identical values can stand only once. Records with an inconclusive call do not appear. For some of these results: Results with a measured potency or affinity are listed apart. Activity calls are given as the source filed them.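 Rule for the calls, unless noted: active = compounds whose cell count with miR-34 switched on is under 0.7 times the count with it off; inactive = the rest.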

For assay [1], the target named is 6-phosphogluconate dehydrogenase, decarboxylating (Homo sapiens) (UniProt P52209). The assay can be described thus: inhibition of human phosphogluconate dehydrogenase – biochemical, recombinant enzyme, NADPH absorbance, primary screen (AID 1159550;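 active = at least 20% inhibition of 6-phosphogluconate dehydrogenase activity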). The conditions noted are these: recombinant 6PGD, NADPH absorbance 341 nm; at 10 µM; stronger effect = higher value.
Sequence of 6-phosphogluconate dehydrogenase, decarboxylating (Homo sapiens) (P52209 whole entry, looked up): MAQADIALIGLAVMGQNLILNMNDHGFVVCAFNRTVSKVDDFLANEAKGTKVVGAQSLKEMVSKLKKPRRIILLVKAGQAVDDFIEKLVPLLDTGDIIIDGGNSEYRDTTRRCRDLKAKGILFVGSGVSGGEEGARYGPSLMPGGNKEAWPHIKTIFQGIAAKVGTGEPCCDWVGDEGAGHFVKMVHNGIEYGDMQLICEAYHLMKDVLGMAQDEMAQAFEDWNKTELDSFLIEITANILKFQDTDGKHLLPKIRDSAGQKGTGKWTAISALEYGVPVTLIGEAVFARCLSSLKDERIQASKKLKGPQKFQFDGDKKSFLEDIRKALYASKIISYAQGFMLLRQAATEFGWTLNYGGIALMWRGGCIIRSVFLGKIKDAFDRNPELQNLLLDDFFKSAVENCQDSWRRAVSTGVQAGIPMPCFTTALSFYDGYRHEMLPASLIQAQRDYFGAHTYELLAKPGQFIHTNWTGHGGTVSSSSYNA
Assay [2] can be described thus: viability loss with induced miR-34 in A549 – imaging, A549 dox-inducible miR-34, nuclei and caspase counts, primary screen (AID 1347080). Conditions: A549 miR-34 inducible, Hoechst nuclei count, 48 h.
A short description of assay [3]: MELAS cybrid and Rieske KO viability enhancers – cell-based, MELAS cybrids, Rieske KO mouse fibroblasts, CellTiter-Glo, primary screen (AID 1508586;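 active = mean z-score across replicates of 1.96 or higher in either the MELAS or the Rieske mutant cell line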;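 note: z relative to plate mean and SD of compound and empty wells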). Conditions: low glucose.
Assay [4] has as its target Mitogen-activated protein kinase 7 (Homo sapiens) (UniProt Q13164). The assay can be described thus: Gal4-ERK5 driven luciferase induction – cell-based, HTS, primary screen (AID 1508626;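 active = luciferase signal above three times the same-plate solvent-only control wells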;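 note: luciferase driven by Gal4-ERK5 fusion binding five Gal4 sites before minimal TATA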). The conditions noted are these: HeLa Gal4-ERK5 transactivation, 18 h, at 5 µM, stronger effect = higher value.
Assay [5] can be described thus: P. berghei load reduction in hepatocytes – cell-based, HepG2, luciferase luminescence, HepG2 viability, primary screen (AID 624349; in the data active = parasite load remaining mostly below about 12%, no sharp cut-off; inactive = mostly above about 10%;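 note: 100% = mean of DMSO negative control wells on the same plate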). The conditions noted are these: P. berghei liver stage in HepG2, luciferase luminescence, concentration not given here; parasite load remaining: stronger effect = lower value; viability: measured here: HepG2 viability without parasites.
Assay [6] concerns the target NAD(+) hydrolase SARM1 (Homo sapiens) (UniProt Q6SZW1). The assay can be described thus: blocking NAD cleavage by SARM1 SAM-TIR – cell lysate, NAD-Glo luminescence (AID 1508614;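 active = compound whose remaining NAD level is above about 45 nM, limit read from the data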;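 note: higher remaining NAD means stronger inhibition of SARM1 NADase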). The conditions noted are these: SAM-TIR HEK293T lysate NADase, at 1 µM, stronger effect = higher value.
A short description of assay [7]: blockers of polyQ-driven CASP3 activation – cell-based (AID 1583). The conditions noted are these: polyglutamine-induced caspase-3 activation, cell assay; stronger effect = higher value;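 tested at 10 µM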.
A short description of assay [8]: yeast 75Q aggregation reduction – 75Q-TubU reporter (AID 1593). The conditions noted are these: Yeast 75Q polyglutamine aggregation reporter.
Assay [9] in a line: restoration of touch response, mutant HTT neurons – whole organism, C. elegans mechanosensory neurons, N-terminal huntingtin (AID 1599). The conditions noted are these: C. elegans polyQ-huntingtin mechanosensory neurons, stronger effect = higher value.
A short description of assay [10]: blockers of cytochrome c efflux from mitochondria – biochemical, purified mitochondria (AID 1603).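 Note: mouse liver mitochondria challenged with calcium chloride; signal normalized to the plate average as 100%.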 The conditions noted are these: stronger effect = lower value.
The nature of assay [11]: polyglutamine aggregate formation blockers (AID 1604). Conditions: polyglutamine-induced protein aggregation inhibition assay; stronger effect = higher value; tested at 2.5 µM.
Assay [12] can be described thus: rescue of PC12 cells from polyQ htt toxicity – LDH release (AID 1610). Conditions: PC12 mutant huntingtin toxicity, final LDH at 4 uM, stronger effect = lower value. (In general: LDH leaks from cells whose membrane has failed.)
A short description of assay [13]: glutamate transport activators, MN-1 cells, MN-1 cell line (AID 1612).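 Note: tested at 1 µM final; 0% = mean of DMSO vehicle wells on each plate; positive means more glutamate uptake than control and negative means less.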 Conditions: MN-1 motor neuron cells, stronger effect = higher value.
The nature of assay [14]: GFP-Q80 aggregate reduction, neuronal-like cells, cell-based, NGF-treated PC12, GFPQ80 (AID 1614).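 Note: lower means fewer inclusions and 0 means no inclusions at all.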 Conditions: PC12 NGF-treated GFP-polyQ80 inclusion reduction.
Assay [15] in a line: 75Q-TubH aggregate inhibition, S. cerevisiae, yeast (AID 1616). Conditions: S. cerevisiae 75Q-TubH polyglutamine aggregation suppression; stronger effect = higher value.
The nature of assay [16]: compounds altering circadian rhythm period length – cell-based, LOPAC library, luminescence reporter (AID 2774; call rule not given here;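 note: values are relative to mean of DMSO wells on each plate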). The conditions noted are these: circadian reporter cells, at 7 µM, actives lie on both sides.
For assay [17], the system named is Hepatitis C virus NS3 helicase. Put plainly: blockers of NS3h binding to ssDNA – biochemical, fluorescence polarization, LOPAC1280 library, primary screen (AID 687035; in the data active = inhibition above about 37%). The conditions noted are these: Purified HCV NS3 helicase, Cy5-dT15 ssDNA binding fluorescence polarization; stronger effect = higher value; concentration not given here. For orientation: Fluorescence polarisation rises when a labelled molecule tumbles more slowly, as on binding a larger partner.

The nature of assay [18]: compounds altering Cy5-DNA-NS3h complex signal – biochemical, LOPAC1280, artefact control for HCV NS3 helicase inhibitor project (AID 687037; call rule not given here). The conditions noted are these: Cy5-DNA-NS3h complex fluorescence interference counterscreen. For orientation: A counterscreen serves to expose hits that act by an unwanted route or on another target.
Assay [19] is described as follows: blockers of cellular phospholipid synthesis – cell-based, LOPAC library, screen 4, primary screen (AID 1347384; call rule not given here). Conditions: animal cells, phospholipid biosynthesis inhibition screen; at 10 µM.
The nature of assay [20]: galactose survival enhancers in mitochondrial complex I cybrids – cell-based, galactose medium, ATP luminescence, primary screen (AID 1645843;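 active = z-score of at least 1.8 in each of two replicates, scored against plate mean and spread of sample wells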;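 note: positive z means more ATP and so rescue of galactose-driven cybrid death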). Conditions: complex I mutant cybrid cells, 72 h, stronger effect = higher value.
Assay [21] has as its target ATP-dependent translocase ABCB1 (Homo sapiens) (UniProt P08183). The assay can be described thus: P-glycoprotein substrate transport blockade – cell-based (AID 377; in the data active = fluorescence slope change above about 50%). Conditions: MDR1-expressing cells, fluorescent substrate accumulation slope; stronger effect = higher value; concentration not given here.
The nature of assay [22]: compounds altering viability of human ES cells (AID 493140; call rule not given here;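 note: cells exposed to compounds for four days before counting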). The conditions noted are these: human embryonic stem cell survival screen; stronger effect = higher value.
[23] abbreviates: stronger effect = lower value, cell number ratio, induced over uninduced.
Setting [24] is: measured here: relative caspase fold change +Dox/-Dox.
The mark [25] stands for this setting: measured here: total cells with miR-34 induction, stronger effect = lower value.
Where [26] appears, read: measured here: total cells without miR-34 induction.
Setting [27] is: MELAS cybrid survival, CellTiter-Glo 48 h, stronger effect = higher value.
Setting [28] is: Rieske KO mouse fibroblast survival, CellTiter-Glo 72 h.

Sequence of Mitogen-activated protein kinase 7 (Homo sapiens) (Q13164 whole entry, looked up, the tested form may be a part): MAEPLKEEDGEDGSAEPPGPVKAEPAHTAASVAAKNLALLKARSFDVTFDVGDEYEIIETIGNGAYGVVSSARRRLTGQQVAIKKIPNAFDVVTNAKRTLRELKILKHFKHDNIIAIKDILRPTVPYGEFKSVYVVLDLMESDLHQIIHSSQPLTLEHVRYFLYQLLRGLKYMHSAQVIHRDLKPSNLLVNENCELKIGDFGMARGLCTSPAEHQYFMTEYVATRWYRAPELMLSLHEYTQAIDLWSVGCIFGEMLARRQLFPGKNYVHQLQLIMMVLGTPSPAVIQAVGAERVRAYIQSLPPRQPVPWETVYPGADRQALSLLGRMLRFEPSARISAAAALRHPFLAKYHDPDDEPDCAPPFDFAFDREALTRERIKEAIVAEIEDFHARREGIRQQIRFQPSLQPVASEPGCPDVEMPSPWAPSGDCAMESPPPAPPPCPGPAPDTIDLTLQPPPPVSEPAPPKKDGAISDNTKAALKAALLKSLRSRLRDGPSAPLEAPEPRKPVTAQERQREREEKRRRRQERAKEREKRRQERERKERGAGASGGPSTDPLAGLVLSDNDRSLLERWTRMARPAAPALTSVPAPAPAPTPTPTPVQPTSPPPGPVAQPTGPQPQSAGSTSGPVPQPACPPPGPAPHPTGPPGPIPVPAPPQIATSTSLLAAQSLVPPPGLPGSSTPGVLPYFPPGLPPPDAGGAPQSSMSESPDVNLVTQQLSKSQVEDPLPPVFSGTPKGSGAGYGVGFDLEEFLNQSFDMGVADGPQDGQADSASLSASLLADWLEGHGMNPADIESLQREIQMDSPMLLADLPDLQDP
Sequence of NAD(+) hydrolase SARM1 (Homo sapiens) (Q6SZW1 whole entry, looked up): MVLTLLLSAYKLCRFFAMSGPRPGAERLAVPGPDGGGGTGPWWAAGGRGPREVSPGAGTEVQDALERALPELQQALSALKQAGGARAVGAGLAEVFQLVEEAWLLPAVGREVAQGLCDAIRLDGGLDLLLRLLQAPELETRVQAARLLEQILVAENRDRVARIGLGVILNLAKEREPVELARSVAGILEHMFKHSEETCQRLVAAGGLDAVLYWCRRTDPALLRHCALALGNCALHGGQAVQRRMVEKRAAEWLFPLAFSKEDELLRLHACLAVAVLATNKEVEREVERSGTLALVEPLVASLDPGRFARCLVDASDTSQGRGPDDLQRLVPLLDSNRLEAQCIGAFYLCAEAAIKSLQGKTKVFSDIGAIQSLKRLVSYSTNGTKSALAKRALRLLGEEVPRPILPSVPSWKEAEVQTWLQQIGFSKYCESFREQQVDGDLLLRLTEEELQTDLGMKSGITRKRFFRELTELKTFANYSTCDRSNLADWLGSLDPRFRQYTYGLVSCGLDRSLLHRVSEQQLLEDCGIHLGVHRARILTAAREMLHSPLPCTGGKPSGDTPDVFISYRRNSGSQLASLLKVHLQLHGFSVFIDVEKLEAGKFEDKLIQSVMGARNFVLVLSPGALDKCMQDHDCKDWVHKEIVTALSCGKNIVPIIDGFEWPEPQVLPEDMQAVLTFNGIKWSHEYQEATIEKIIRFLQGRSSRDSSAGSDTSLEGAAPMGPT
Sequence of ATP-dependent translocase ABCB1 (Homo sapiens) (P08183 whole entry, looked up): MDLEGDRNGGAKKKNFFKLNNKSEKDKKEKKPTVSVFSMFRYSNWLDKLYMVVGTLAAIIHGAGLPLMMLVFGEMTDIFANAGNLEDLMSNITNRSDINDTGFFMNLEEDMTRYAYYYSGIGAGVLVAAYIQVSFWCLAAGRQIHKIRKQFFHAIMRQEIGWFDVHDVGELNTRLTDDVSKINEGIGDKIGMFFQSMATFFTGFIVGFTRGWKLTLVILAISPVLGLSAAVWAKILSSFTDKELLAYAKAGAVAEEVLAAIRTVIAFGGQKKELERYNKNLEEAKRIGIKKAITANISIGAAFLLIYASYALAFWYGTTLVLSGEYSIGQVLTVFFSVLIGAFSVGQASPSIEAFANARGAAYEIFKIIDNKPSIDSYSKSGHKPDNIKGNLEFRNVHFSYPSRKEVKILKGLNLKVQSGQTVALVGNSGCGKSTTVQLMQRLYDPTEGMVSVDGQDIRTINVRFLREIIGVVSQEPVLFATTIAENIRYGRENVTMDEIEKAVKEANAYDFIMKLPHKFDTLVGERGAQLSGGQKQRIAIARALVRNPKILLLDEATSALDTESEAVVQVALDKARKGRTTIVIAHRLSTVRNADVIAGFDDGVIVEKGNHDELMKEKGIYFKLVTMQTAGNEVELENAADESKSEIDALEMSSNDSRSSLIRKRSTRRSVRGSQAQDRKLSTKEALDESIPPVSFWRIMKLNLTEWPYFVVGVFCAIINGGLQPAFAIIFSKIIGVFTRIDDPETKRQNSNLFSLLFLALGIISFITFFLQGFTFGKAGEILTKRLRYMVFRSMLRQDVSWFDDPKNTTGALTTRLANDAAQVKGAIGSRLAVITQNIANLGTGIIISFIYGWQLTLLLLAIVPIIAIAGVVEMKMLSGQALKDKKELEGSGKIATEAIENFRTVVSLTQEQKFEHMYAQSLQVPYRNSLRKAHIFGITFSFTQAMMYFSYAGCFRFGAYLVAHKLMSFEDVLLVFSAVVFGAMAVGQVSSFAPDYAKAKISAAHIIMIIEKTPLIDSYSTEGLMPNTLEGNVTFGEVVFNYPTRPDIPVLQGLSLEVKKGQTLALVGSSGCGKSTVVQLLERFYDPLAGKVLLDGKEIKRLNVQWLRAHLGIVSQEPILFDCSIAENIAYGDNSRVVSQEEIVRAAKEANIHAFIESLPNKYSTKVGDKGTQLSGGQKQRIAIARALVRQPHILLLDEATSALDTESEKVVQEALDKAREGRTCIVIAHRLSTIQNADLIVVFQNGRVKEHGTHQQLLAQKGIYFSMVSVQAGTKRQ

Usually inhibition stands for the drop in the measured response relative to a control, in per cent. Consider `Oc1cc2c(cc1O)[C@@H]1c3ccc(O)c(O)c3OC[C@]1(O)C2`, for which the inhibition in assay [1] was 1.84% (inactive). Besides, the fold change in [2] (setting [23]) was 0.884 (inactive); in [2] (setting [24]), 0.956. In addition, the cell count amounted to 9250 in assay [2] (setting [25]) and 10500 in assay [2] (setting [26]). Also, the results for the z-score in assay [3] (setting [27]) and in assay [3] (setting [28]) were -0.379 (inactive) and 0.131, respectively. Also, the luciferase signal in assay [4] is 28 AU (inactive).

For orientation: viability means a read-out of living cells in per cent, often relative to untreated cells. Regarding `O=C1O[C@H]([C@@H](O)CO)C(O)=C1O`, the parasite load remaining in assay [5] is -6.73% (active). Further, in assay [5], the viability worked out at 110%. The inhibition in assay [1] was -9.94% (inactive). Also, the fold change was 0.839 (inactive) in [2] (setting [23]) and 1.22 in assay [2] (setting [24]). The cell count turned out to be 7560 in assay [2] (setting [25]) and 9010 in assay [2] (setting [26]). Moreover, the z-score in assay [3] (setting [27]) is -0.883 (inactive); in [3] (setting [28]), -0.395. For the same compound, the remaining NAD in [6] is 10 nM (inactive). In addition, the luciferase signal in assay [4] is 60 AU (inactive).

For `CC(=O)N[C@@H](Cc1ccccc1)C(=O)O`, in assay [1], the inhibition is -1.76% (inactive). Moreover, the fold change is 0.922 (inactive) in assay [2] (setting [23]) and 1.14 in assay [2] (setting [24]). The cell count in assay [2] (setting [25]) worked out at 8280; in [2] (setting [26]), 8980.

In the case of `O=C(O)c1cc2cc(Cc3cccnc3)ccc2o1`, the inhibition in assay [7] is 22.5%; in assay [17], -2% (inactive); in assay [1], 4.63% (inactive). Further, in assay [8], the score turned out to be 1.36. This compound also displayed a rescue above control in assay [9] of -5.98. Also, the cytochrome c release ratio in assay [10] is 1.03. In [11], the inhibition of aggregation was determined as 1.59%. The compound also returned a normalised LDH release in assay [12] of 1.48. In addition, the glutamate uptake change in assay [13] is -0.47%. This compound yielded an inclusion score in assay [14] of 2. The same compound showed an aggregation suppression score in assay [15] of 1.23. In addition, in [16], the period change was 0.065 h (inactive). Also, the parasite load remaining in assay [5] was 124% (inactive). Moreover, in assay [5], the viability is 73.4%. Besides, the fluorescence ratio (interference) in assay [18] was 1 (inactive). Besides, the fold change was 0.956 (inactive) and 0.926 (inactive) in [2] (setting [23]); 0.671 and 1.19 in assay [2] (setting [24]). Moreover, the cell count in assay [2] (setting [25]) is 10100 and 5310; in assay [2] (setting [26]), 10600 and 5730. Also, the result in assay [19] was inactive. Also, the z-score in assay [20] is 0.16 (inactive).

Consider `CC(Oc1ccccc1)C(=O)N[C@@H]1C(=O)N2[C@@H]1SC(C)(C)[C@@H]2C(=O)O` (some centres not stated), for which the fluorescence slope change in assay [21] was 56.9% (active). In addition, the figures for the inhibition in [7] and in assay [1] were 11.2% and 1.89% (inactive), respectively. Besides, the score in assay [8] turned out to be 1.4. The same compound registered a rescue above control in [9] of -10.5. Moreover, the cytochrome c release ratio in [10] turned out to be 1.15. Further, the inhibition of aggregation in [11] was determined as 78.9%. For the same compound, in [13], the glutamate uptake change was found to be 10.6%. The inclusion score in assay [14] was 2. For the same compound, the aggregation suppression score in assay [15] amounted to 1.29. Further, in assay [22], the survival was 7.92 (inactive). Further, the parasite load remaining in assay [5] is 116% (inactive) and 55% (inactive). Also, the viability in [5] was 109% and 84.1%. The fold change in assay [2] (setting [23]) was 0.935 (inactive) and 0.907 (inactive); in assay [2] (setting [24]), 1.21 and 2.74. Also, the cell count in assay [2] (setting [25]) was 8390 and 12400; in assay [2] (setting [26]) it was 8980 and 13600. Besides, the results for the z-score in [3] (setting [27]) and in assay [3] (setting [28]) were -0.192 (inactive) and -0.917, respectively. In addition, the remaining NAD in [6] was 10 nM (inactive). Also, the luciferase signal in assay [4] was 36 AU (inactive).

With `COc1ccc(-c2cc(=O)c3c(O)c(OC)c(OC)cc3o2)cc1O`, in assay [1], the inhibition was 3.27% (inactive). Moreover, the fold change in assay [2] (setting [23]) was 1.03 (inactive); in assay [2] (setting [24]), 0.681. The cell count in [2] (setting [25]) is 5880; in assay [2] (setting [26]), 5680. Further, the compound was classed as inactive in [19]. Besides, the z-score in assay [20] is 0.86 (inactive).

As for `CO[C@H]1C[C@H](O[C@H]2[C@H](C)[C@@H](O[C@@H]3O[C@H](C)C[C@H](N(C)C)[C@H]3O)[C@@H](C)C[C@@]3(CO3)C(=O)[C@H](C)[C@@H](O)[C@@H](C)[C@@H](C)OC(=O)[C@@H]2C)O[C@@H](C)[C@@H]1O`, in assay [5], the parasite load remaining is 43.4% (inactive). For the same compound, the viability in [5] was 44.8%. Besides, the inhibition in assay [1] was -12.7% (inactive). In addition, the fold change in [2] (setting [23]) is 0.882 (inactive); in [2] (setting [24]) it was 0.459. For the same compound, the values for the cell count in assay [2] (setting [25]) and in assay [2] (setting [26]) were 8150 and 9240, respectively. In addition, the remaining NAD in assay [6] was 10 nM (inactive). The luciferase signal in [4] was 32 AU (inactive).
